Compound activity as filed in PubChem.
D2 ag-1 = activates the human D2 dopamine receptor; HEK293 T-REx D2 cells, calcium flux agonist mode; activation, % at 2 µM; 0.53% of 340,000 active;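 active = activation over 3 SD above normal in the single-dose calcium agonist read, cut at about 30% in these data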
Target sequence (P14416 whole entry, looked up): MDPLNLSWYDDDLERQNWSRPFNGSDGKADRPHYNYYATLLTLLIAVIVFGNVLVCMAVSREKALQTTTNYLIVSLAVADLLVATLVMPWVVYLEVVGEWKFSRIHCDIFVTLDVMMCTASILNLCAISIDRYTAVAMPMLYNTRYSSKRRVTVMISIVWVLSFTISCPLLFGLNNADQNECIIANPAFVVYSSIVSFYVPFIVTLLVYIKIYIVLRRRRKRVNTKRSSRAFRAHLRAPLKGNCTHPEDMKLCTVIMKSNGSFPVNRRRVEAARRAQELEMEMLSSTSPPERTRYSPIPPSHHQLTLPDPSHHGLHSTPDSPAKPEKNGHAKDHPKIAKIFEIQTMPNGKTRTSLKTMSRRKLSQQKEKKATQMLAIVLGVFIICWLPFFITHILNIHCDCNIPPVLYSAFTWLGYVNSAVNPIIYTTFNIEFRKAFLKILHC
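Tetracycline-induced HEK293 T-REx cells with force-coupled D2 receptor, plated overnight at 30 C, loaded with no-wash calcium dye. After a 10 s baseline, compound was pin-added and calcium flux read kinetically for 180 s; calcium rises flagged agonists.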
D2 PAM-1 = human D2 receptor positive allosteric modulation; P14416; DiscoveRx D2 beta-arrestin cells, luminescence, 90 min; 100% = 57 uM dopamine signal; potentiation, % (no concentration beside the values); 0.23% of 360,000 active; AID 624464; in the data active = potentiation above about 50%
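D2 cells co-treated with compound plus 50 nM dopamine (EC20) for 90 min at 37 deg C to detect potentiation. Beta-arrestin recruitment was read as enzyme-fragment luminescence after 1 h at ambient temperature. Full response was set by 57 uM dopamine.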
D2 ag-2 = activates the human D2 dopamine receptor; P14416; activation, % (no concentration beside the values); 0.084% of 360,000 active; DiscoveRx PathHunter D2 beta-arrestin, luminescence, 90 min; 100% = 57 uM dopamine signal; in the data active = activation above about 40%
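DiscoveRx PathHunter D2 beta-arrestin cells (2,100/well) attached overnight, then compound-stimulated 90 min at 37 C in HBSS/10 mM HEPES/0.1% Tween-20 buffer; beta-galactosidase complementation read by luminescence after 1 h at ambient temperature. Dopamine 57 uM final (EC100) as control.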
D2 antagonist = antagonists of human D2 dopamine receptor; P14416; HEK293 TREx D2 cells, calcium flux, dopamine EC80; inhibition, % at 10 µM; 2% of 340,000 active; AID 485344; in the data active = inhibition above about 30%; inactive = below that, where a call was filed
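Tetracycline-induced HEK293 T-REx cells expressing D2 force-coupled to calcium signalling were dye-loaded, exposed to compound for 180 s, then challenged with an EC80 of dopamine; calcium flux was followed kinetically for a further 180 s.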
D2 PAM-2 = positively modulates the human D2 dopamine receptor allosterically. HEK293 T-REx D2, calcium flux, EC20 dopamine potentiation. potentiation, % at 10 µM. AID 485347. 0.34% of 340,000 active. P14416;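 active = potentiation over 3 SD above the plate norm, cut at about 30% in these data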
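Tetracycline-induced HEK293 T-REx cells force-coupled to calcium signalling expressed D2; compounds were pin-added after a 10 s baseline, read kinetically 180 s, then an EC20 dopamine challenge followed with a further 180 s calcium read.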
Large screens that a line does not name were inactive. The list is not random: actives were taken first. Their share in the collection is about 2.4%.

COc1ccc(C(NC(=O)C2CCN(Cc3ccc(Oc4ccccc4)cc3)CC2)c2ccccn2)cc1 (stereo not drawn)	none (no result: D2 ag-1, D2 antagonist, D2 PAM-2)
CC(CCc1ccccc1)NC(=O)c1ccccc1C(=O)O (stereo not drawn)	D2 ag-1 30
O=C(c1ccc(F)cc1)C1CCN(C(=S)Nc2ccc(F)cc2)CC1	D2 antagonist 47.5
COc1cc(/C=C2\SC(=Nc3ccc(O)cc3)NC2=O)cc(OC)c1O	D2 ag-1 47
CCC(NC(=O)C1CCC1)c1ccc(C)cc1 (stereo not drawn)	D2 antagonist 36.7
CCC(Cn1nnc2ccccc2c1=O)NC(=O)Nc1cc(Cl)ccc1OC (stereo not drawn)	none (no result: D2 PAM-1, D2 ag-2, D2 antagonist)
CC(Sc1nc2ccccc2c(=O)n1CCc1ccc(S(N)(=O)=O)cc1)C(=O)NC(N)=O (stereo not drawn)	D2 PAM-2 40
COc1cccc(NC(=O)Cn2c(=O)n(-c3ccccc3)c(=O)c3ccc(C(=O)NCc4ccc5c(c4)OCO5)cc32)c1	none (no result: D2 PAM-1, D2 ag-2, D2 antagonist)
CC1=C(C(=O)OC2CCCCCC2)C(c2ccc(Cl)cc2Cl)CC(=O)N1 (stereo not drawn)	none (no result: D2 PAM-1, D2 ag-2, D2 antagonist)
CC(=O)CC(c1ccccc1)S(=O)(=O)c1ccc([N+](=O)[O-])cc1 (stereo not drawn)	D2 antagonist 70
COC(=O)C(C)Sc1ccc2nnc(CCNS(=O)(=O)c3ccc(C)cc3)n2n1 (stereo not drawn)	none
O=C(O)CC(NC(=O)c1ccco1)c1ccco1 (stereo not drawn)	none
CCc1ccc(C(c2ccccc2)c2c(C)[nH]c3ccccc23)s1 (stereo not drawn)	none (no result: D2 PAM-1, D2 ag-2, D2 antagonist)
CCN(CC)c1ccc(CNS(=O)(=O)c2cc3c(cc2C)NC(=O)CO3)cc1	none (no result: D2 PAM-1, D2 ag-2, D2 antagonist)
CCS(=O)(=O)N1CC(=O)N(c2cc(C)cc(C)c2)C(C)(C(=O)NC2CCCCC2)C1 (stereo not drawn)	none (no result: D2 PAM-1, D2 ag-2, D2 antagonist)
COc1cc2c3nnc(-c4ccc(F)cc4)c-3cn(Cc3ccccc3)c2cc1OC	D2 ag-2 50.4
Cc1ccc(NC(=O)CS(=O)CC(=O)N(C2CCCC2)C(C)C(=O)NC2CCCCC2)cc1 (stereo not drawn)	D2 PAM-2 49
Cc1ccc(NC(=O)c2ccc(OCc3c(C)noc3C)cc2)nc1	D2 antagonist 34
CN(Cc1ccccc1)CC(O)COc1ccc(CNCCCOc2cccnc2)cc1 (stereo not drawn)	none
O=C1c2ccccc2C(=O)N1CCCc1nc(-c2ccccn2)no1	D2 antagonist 36
COc1cccc(N2CCN(c3ncnc4c3cnn4-c3ccc(C)cc3C)CC2)c1	D2 ag-2 87
COC(=O)CSc1nnc(-c2ccc(S(=O)(=O)NCc3ccccc3Cl)cc2)o1	D2 antagonist 33.3
Cc1ccc(NC(=O)CSc2nncs2)cc1Cl	D2 antagonist 47.8
C/C(=N\N=C1/SC(CC(=O)O)C(=O)N1c1ccccc1)c1ccc(C)cc1 (stereo not drawn)	D2 antagonist 30.1
COc1ccc(OC)c(NC(=O)NC2CCCCCCC2)c1	none
O=S(=O)(c1cc(Cl)cc(Cl)c1)N1CCCC1c1nc2ccccc2s1 (stereo not drawn)	D2 PAM-2 43
O=C(Cc1c(F)cccc1Cl)Nc1cccc(S(=O)(=O)NC2=NCCCCC2)c1	D2 antagonist 31
CC1CC(C)CN(CCCSc2ccccc2)C1 (stereo not drawn)	none
CC1CCN(CCCCOc2ccccc2F)CC1	D2 antagonist 82
O=c1[nH]c(=O)n(C2CCCO2)cc1F (stereo not drawn)	D2 antagonist 32.1
O=S(=O)(c1ccccc1)N1CCN(c2ccccc2)CC1	none
O=C(CCCn1cnc([N+](=O)[O-])n1)Nc1cccc(O)c1	D2 antagonist 35
CCN1CCN(C/C(C)=C/c2ccccc2)CC1	none
COc1ccc(Cn2ccc3nc(C)c(C(=O)N4CCN(c5cc(C)ccc5C)CC4)cc3c2=O)cc1	none (no result: D2 PAM-1, D2 ag-2, D2 antagonist)
Cc1ccc(NC(=O)C2CCC(N3C(=O)C4CCCCC4C3=O)CC2)cc1 (stereo not drawn)	D2 antagonist 42.8
CCOC(=O)c1sc(NC(=O)Nc2ccc(Cl)cc2)cc1C	D2 antagonist 38 (no result: D2 ag-1)
COc1cccc(NC(=O)CN(c2cccc(OC)c2)S(C)(=O)=O)c1	D2 antagonist 38.1
CCCN1CN(Cc2ccco2)c2nc3ccccc3n2C1	D2 antagonist 42.7
CC12CN3CC(C)(CN(C1)C3c1ccc(Br)cc1O)C2 (stereo not drawn)	D2 antagonist 36
O=C(c1c(F)c(F)c(F)c(F)c1F)N1CCN(Cc2ccc3c(c2)OCO3)CC1	none (no result: D2 ag-1, D2 antagonist, D2 PAM-2)
COc1ccc(OCC(=O)NNC(=O)c2cccs2)cc1	none
Cc1cccc(Cn2c(CNS(=O)(=O)c3ccc4c(c3)CCCC4)nc3cccnc32)c1	none (no result: D2 PAM-1, D2 ag-2, D2 antagonist)
CN(CC(=O)NCCc1ccc(S(N)(=O)=O)cc1)CC(=O)Nc1ccc(Cl)c(C(F)(F)F)c1	none (no result: D2 ag-1, D2 antagonist, D2 PAM-2)
CC(=O)N1CCN(C(=O)c2cc(S(=O)(=O)N(C)Cc3ccccc3)ccc2Cl)CC1	D2 antagonist 30
CC(=O)N1CCc2cc(S(=O)(=O)NC(Cc3ccccc3)C(=O)NCc3ccccc3)ccc21 (stereo not drawn)	none (no result: D2 PAM-1, D2 ag-2, D2 antagonist)
COc1ccc(-n2nc([N+](=O)[O-])c(=NCCc3ccc(OC)c(OC)c3)n2O)cc1	D2 PAM-1 137, D2 ag-2 inconclusive
CN1CCN(CC/C=C2/c3ccccc3Sc3ccc(S(=O)(=O)N(C)C)cc32)CC1	D2 antagonist 80
c1ccc2c(c1)nc1n2CC2CON(C3CCCCC3)C12 (stereo not drawn)	D2 antagonist 37
Cc1ccc(S(=O)(=O)NC(=O)C2(C)CCN2C(=O)CC2CCCC2)nc1 (stereo not drawn)	none (no result: D2 ag-1, D2 antagonist, D2 PAM-2)
COc1ccc(S(=O)(=O)N2CCN(C3CCN(Cc4ccccc4)CC3)CC2)cc1	none
O=C(C1CC1)N1CCc2cc(Br)cc(S(=O)(=O)N3CCN(c4cccc(C(F)(F)F)c4)CC3)c21	none (no result: D2 ag-1, D2 PAM-1, D2 ag-2, D2 antagonist)
CSc1nc(NCc2ccco2)c2ccccc2n1	D2 antagonist 31
N#C/C(=C/c1ccc(-c2ccccc2)o1)c1nc(-c2cccs2)cs1	D2 ag-1 87
COc1ccc(NC(=O)C(C)n2nc(-c3cc(C)ccc3C)c3c(c2=O)CCCC3)cc1 (stereo not drawn)	none (no result: D2 PAM-1, D2 ag-2, D2 antagonist)
C/C(=N\NC(=O)c1ccc(Br)cc1)c1cccc(NC(=O)c2cccnc2)c1	D2 antagonist 32
COc1ccc(N2CCN(C(c3ccccc3)c3sc4nc(-c5ccco5)nn4c3O)CC2)cc1 (stereo not drawn)	none (no result: D2 PAM-1, D2 ag-2, D2 antagonist, D2 PAM-2)
CCCCn1c(/N=C/c2ccc(N(C)C)cc2)nc2ccccc21	D2 PAM-2 49
COc1ccc(Cl)cc1NC(=O)C(C)N1CCN(c2ccccn2)CC1 (stereo not drawn)	D2 ag-1 31.3
Cc1cccc(NC(=O)c2ccc(F)c(S(=O)(=O)NCc3ccco3)c2)c1	D2 antagonist 33.0
CCOC(=O)N1CCN(CC(O)COc2ccccc2C(C)CC)CC1 (stereo not drawn)	D2 antagonist 32
COc1ccc(C(=O)Nc2cc(C(F)(F)F)ccc2-n2cnc3ccccc32)cc1	none
CC(OC(=O)Cn1c(C(F)(F)F)nc2ccccc21)C(N)=O (stereo not drawn)	D2 antagonist 40
CCOC(=O)c1c(C)[nH]c(C)c1S(=O)(=O)N(C)CC(=O)Nc1ccc(C)cc1Br	none (no result: D2 PAM-1, D2 ag-2, D2 antagonist)
